{"source": "paper PMC7862700", "about": "“An all-to-all approach to the identification of sequence-specific readers for epigenetic DNA modifications on cytosine”", "assay_in_all_cases": "DAPPL (digital affinity profiling via proximity ligation, sequencing); 10 mM Tris-HCl pH 7.5, 50 mM NaCl, 1 mM DTT, 4% glycerol, room temperature, 30 min; GST-TFs on glutathione beads, 16-mer random dsDNA library, 0.1% formaldehyde crosslink after washing; high values mean tight binding", "conditions_in_all_cases": "protein: recombinant; tags: N-terminal GST; dsDNA, one strand shown", "key": {"FLI1": {"biological_target": "T1, FLI1 (Homo sapiens, UniProt Q01543 1-452)", "T1 sequence": "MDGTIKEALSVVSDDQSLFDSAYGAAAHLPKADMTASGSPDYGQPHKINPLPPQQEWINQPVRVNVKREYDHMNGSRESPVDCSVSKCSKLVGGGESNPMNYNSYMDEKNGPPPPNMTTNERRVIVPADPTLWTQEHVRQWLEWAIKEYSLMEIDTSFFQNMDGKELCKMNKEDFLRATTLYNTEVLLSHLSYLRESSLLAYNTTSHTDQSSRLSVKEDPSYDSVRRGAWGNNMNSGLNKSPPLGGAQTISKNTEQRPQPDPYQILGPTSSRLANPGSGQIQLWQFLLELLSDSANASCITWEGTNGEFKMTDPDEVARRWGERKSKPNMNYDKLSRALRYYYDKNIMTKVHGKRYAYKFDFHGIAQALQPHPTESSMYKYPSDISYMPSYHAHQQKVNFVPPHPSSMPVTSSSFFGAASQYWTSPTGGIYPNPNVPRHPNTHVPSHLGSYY", "summary_of_the_method": "(§1)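 Human transcription factors fused to GST were expressed in yeast, captured on glutathione beads, given DNA barcodes and pooled with a GST-only negative control. Pools were incubated with 200 nmole of a 16-mer random double-stranded DNA library in Tris/NaCl/DTT/glycerol buffer at room temperature for 30 min. They were then washed, crosslinked with 0.1% formaldehyde, proximity-ligated (BsaI/T4 ligase, 1 h, 37 °C), PCR-amplified and sequenced on an Illumina NextSeq500. Binding signal is each 6-mer's read frequency for a factor divided by its frequency for the GST control.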"}, "ELK1": {"biological_target": "T2, ELK1 (Homo sapiens, UniProt P19419 1-428)", "T2 sequence": "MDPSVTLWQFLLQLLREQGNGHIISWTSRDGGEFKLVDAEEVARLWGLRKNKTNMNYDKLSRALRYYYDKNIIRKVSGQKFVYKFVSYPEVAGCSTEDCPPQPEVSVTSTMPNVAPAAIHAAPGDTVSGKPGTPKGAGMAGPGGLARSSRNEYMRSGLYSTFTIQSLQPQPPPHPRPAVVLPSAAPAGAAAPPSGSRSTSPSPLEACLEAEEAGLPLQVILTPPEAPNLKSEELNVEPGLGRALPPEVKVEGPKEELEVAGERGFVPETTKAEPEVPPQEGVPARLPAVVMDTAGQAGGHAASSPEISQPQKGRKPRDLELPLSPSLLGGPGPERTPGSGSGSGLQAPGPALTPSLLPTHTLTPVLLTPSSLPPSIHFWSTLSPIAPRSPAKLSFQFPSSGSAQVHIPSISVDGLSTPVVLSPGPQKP", "summary_of_the_method": "as §1"}, "ELK3": {"biological_target": "T3, ELK3 (Homo sapiens, UniProt P41970 1-407)", "T3 sequence": "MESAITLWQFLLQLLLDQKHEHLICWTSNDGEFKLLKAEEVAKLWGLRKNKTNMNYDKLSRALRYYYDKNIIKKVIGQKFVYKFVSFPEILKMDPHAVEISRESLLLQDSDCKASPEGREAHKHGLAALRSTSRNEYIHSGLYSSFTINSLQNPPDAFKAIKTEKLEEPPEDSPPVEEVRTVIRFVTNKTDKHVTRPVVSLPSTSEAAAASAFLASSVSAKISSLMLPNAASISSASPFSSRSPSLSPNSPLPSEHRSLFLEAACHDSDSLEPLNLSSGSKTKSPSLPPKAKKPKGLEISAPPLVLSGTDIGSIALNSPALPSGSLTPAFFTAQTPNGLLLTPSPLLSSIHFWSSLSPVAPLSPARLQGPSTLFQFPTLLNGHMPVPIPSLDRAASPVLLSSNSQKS", "summary_of_the_method": "as §1"}, "ETV2": {"biological_target": "T4, ETV2 (Homo sapiens, UniProt O00321 1-342)", "T4 sequence": "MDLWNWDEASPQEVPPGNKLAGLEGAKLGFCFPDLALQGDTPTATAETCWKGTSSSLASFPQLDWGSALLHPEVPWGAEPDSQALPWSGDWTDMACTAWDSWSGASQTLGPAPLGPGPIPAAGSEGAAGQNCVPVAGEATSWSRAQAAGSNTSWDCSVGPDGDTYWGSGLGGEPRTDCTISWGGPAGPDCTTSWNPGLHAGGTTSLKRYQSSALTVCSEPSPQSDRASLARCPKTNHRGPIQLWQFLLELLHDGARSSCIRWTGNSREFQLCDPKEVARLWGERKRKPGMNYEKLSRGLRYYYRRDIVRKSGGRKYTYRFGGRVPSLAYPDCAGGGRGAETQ", "summary_of_the_method": "as §1"}, "ELF3": {"biological_target": "T5, ELF3 (Homo sapiens, UniProt P78545 1-371)", "T5 sequence": "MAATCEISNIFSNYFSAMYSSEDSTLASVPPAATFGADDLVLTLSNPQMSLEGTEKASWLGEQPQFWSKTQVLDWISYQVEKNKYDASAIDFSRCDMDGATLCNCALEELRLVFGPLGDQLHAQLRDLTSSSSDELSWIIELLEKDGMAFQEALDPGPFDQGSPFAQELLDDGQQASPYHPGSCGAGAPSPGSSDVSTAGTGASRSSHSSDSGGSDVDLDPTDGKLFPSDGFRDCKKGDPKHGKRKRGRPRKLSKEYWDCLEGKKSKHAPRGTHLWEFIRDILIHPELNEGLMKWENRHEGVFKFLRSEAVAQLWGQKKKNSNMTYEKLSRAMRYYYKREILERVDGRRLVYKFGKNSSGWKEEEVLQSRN", "summary_of_the_method": "as §1"}, "ETV3L": {"biological_target": "T6, ETV3L (Homo sapiens, UniProt Q6ZN32 1-361)", "T6 sequence": "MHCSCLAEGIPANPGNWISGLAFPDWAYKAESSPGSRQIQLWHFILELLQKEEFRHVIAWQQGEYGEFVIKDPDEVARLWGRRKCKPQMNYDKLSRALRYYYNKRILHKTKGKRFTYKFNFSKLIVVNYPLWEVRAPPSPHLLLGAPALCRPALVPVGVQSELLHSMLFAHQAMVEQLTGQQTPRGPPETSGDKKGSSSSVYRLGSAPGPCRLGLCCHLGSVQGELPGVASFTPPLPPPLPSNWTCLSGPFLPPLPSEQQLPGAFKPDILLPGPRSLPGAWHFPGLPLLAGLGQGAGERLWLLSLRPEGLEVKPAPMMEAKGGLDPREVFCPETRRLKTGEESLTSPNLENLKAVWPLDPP", "summary_of_the_method": "as §1"}}}
{"sequence": "CGCTAA", "values": [{"measurement": "binding signal", "setting": "FLI1", "result": "1.01 fold enrichment (6-mer frequency, TF over GST control)"}, {"measurement": "binding signal", "setting": "ELK1", "result": "1.05 fold enrichment (6-mer frequency, TF over GST control)"}, {"measurement": "binding signal", "setting": "ELK3", "result": "1 fold enrichment (6-mer frequency, TF over GST control)"}, {"measurement": "binding signal", "setting": "ETV2", "result": "1.09 fold enrichment (6-mer frequency, TF over GST control)"}, {"measurement": "binding signal", "setting": "ELF3", "result": "1 fold enrichment (6-mer frequency, TF over GST control)"}, {"measurement": "binding signal", "setting": "ETV3L", "result": "1 fold enrichment (6-mer frequency, TF over GST control)"}]}
